Measurements reported in PubChem BioAssay (NCI).
The panel holds about 83,000 compounds, 20% with a hit somewhere; the sample as a whole holds those more often.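 Single-dose data. Exposure time 48 hours. Values below 10 considered active.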 Activity calls are given as the source filed them.

What was measured:
Assay in all cases: NCI-60 one-dose screen, 48 h (100 = growth as untreated, 0 = no growth, -100 = all killed)
Details in all cases: 10 µM
NCI-H23 lung = system: NCI-H23 lung
NCI-H226 lung = system: NCI-H226 lung
NCI-H322M lung = system: NCI-H322M lung
HOP-62 NSCLC = system: HOP-62 NSCLC
NCI-H460 lung = system: NCI-H460 lung
HOP-92 NSCLC = system: HOP-92 NSCLC
NCI-H522 lung = system: NCI-H522 lung
A549/ATCC NSCLC = system: A549/ATCC NSCLC
786-0 renal = system: 786-0 renal
COLO 205 colon = system: COLO 205 colon

Measured: growth

Fc1cc(-c2ncc(-c3cc(F)c(F)c(F)c3)c(NC3CCCCCC3)n2)cc(F)c1F
inactive: NCI-H23 lung 102% | NCI-H226 lung 95.9% | NCI-H322M lung 102% | HOP-62 NSCLC 122% | NCI-H460 lung 102% | HOP-92 NSCLC 88.8% | NCI-H522 lung 120% | A549/ATCC NSCLC 85.6% | 786-0 renal 98.3% | COLO 205 colon 115%

CC(C)OCc1cc(CN2CCN(c3cccc(Cl)c3)CC2)c(O)c2ncccc12
active: NCI-H23 lung -44.8% | NCI-H226 lung 1.5% | NCI-H322M lung -10.6% | HOP-62 NSCLC -0.196% | NCI-H460 lung 0.361% | HOP-92 NSCLC -35.2% | NCI-H522 lung -26.2% | A549/ATCC NSCLC -5.68% | 786-0 renal 0.332% | COLO 205 colon -43.1%

COc1ccc(NC(=O)c2sc3nc4c(cc3c2N)C(O)CCC4)cc1 (stereo not given)
inactive: NCI-H23 lung 98.5% | NCI-H226 lung 101% | NCI-H322M lung 30.6% | HOP-62 NSCLC 117% | NCI-H460 lung 48.3% | HOP-92 NSCLC 85.2% | NCI-H522 lung 99.8% | A549/ATCC NSCLC 70% | 786-0 renal 94.8% | COLO 205 colon 110%

Oc1[nH]c2ccccc2c1/C=c1/cc2c(c(-c3ccc(C(F)(F)F)cc3)n1)=Nc1ccccc1-2
inactive: NCI-H23 lung 71.1% | NCI-H226 lung 54.1% | NCI-H322M lung 93.8% | HOP-62 NSCLC 85% | NCI-H460 lung 22% | HOP-92 NSCLC 20.7% | NCI-H522 lung 33.5% | A549/ATCC NSCLC 56.8% | 786-0 renal 66% | COLO 205 colon 33.9%

NC(=O)C1CCCN(Cc2c[nH]c3ccccc23)C1 (stereo not given)
inactive: NCI-H23 lung 95.8% | NCI-H226 lung 84.5% | NCI-H322M lung 98.5% | HOP-62 NSCLC 91.1% | NCI-H460 lung 106% | HOP-92 NSCLC 96.2% | NCI-H522 lung 84.6% | A549/ATCC NSCLC 96.4% | 786-0 renal 105% | COLO 205 colon 104%

CNC(=O)c1cc(Oc2ccc(NC(=O)Nc3ccc(Cl)c(OC(C)C)c3)c(F)c2)ccn1
inactive: NCI-H23 lung 28.1% | NCI-H226 lung 52.5% | NCI-H322M lung 81.1% | HOP-62 NSCLC 69.3% | NCI-H460 lung 61.1% | HOP-92 NSCLC 60.1% | NCI-H522 lung 25.3% | A549/ATCC NSCLC 44.5% | 786-0 renal 107% | COLO 205 colon 33.5%

COc1ccc(-c2ccc(-c3ccc(C(=N)N)c(F)c3)s2)cc1
active: NCI-H23 lung -81.9% | NCI-H226 lung -41% | NCI-H322M lung -91.5% | HOP-62 NSCLC -75.7% | NCI-H460 lung -84.2% | HOP-92 NSCLC -87.8% | NCI-H522 lung -76.5% | A549/ATCC NSCLC -81.9% | 786-0 renal -82.5% | COLO 205 colon -71.1%

CC1(CO)CCCC12OCCO2 (stereo not given)
inactive: NCI-H23 lung 106% | NCI-H226 lung 99.7% | NCI-H322M lung 107% | HOP-62 NSCLC 100% | NCI-H460 lung 105% | HOP-92 NSCLC 120% | NCI-H522 lung 93% | A549/ATCC NSCLC 101% | 786-0 renal 102% | COLO 205 colon 114%

CCCCCCCCCCCCCC[n+]1ccccc1
inactive: NCI-H322M lung 16.9%
active: NCI-H23 lung -11.7% | NCI-H226 lung -19% | HOP-62 NSCLC -62% | NCI-H460 lung -44.8% | HOP-92 NSCLC -50.8% | NCI-H522 lung -66.9% | A549/ATCC NSCLC -55.8% | 786-0 renal -53.5% | COLO 205 colon -93%

CCC(OC(=O)CC(C)C)c1ccccc1 (stereo not given)
inactive: NCI-H23 lung 98.8% | NCI-H226 lung 89.4% | NCI-H322M lung 93.3% | HOP-62 NSCLC 96.3% | NCI-H460 lung 105% | HOP-92 NSCLC 92.8% | NCI-H522 lung 71.8% | A549/ATCC NSCLC 80.6% | 786-0 renal 95.2% | COLO 205 colon 107%

CCOC(=O)c1c(C)n(-c2ccc(Cl)cc2)c2ccc(OC(=O)/C=C/c3ccccc3)cc12
inactive: NCI-H23 lung 93.3% | NCI-H226 lung 95.1% | NCI-H322M lung 94.8% | HOP-62 NSCLC 95% | NCI-H460 lung 99.1% | HOP-92 NSCLC 58% | NCI-H522 lung 82.3% | A549/ATCC NSCLC 67.7% | 786-0 renal 94.3% | COLO 205 colon 93.1%

N/C(=N\O)c1cn(C2OC(CO)C(O)C2O)c2ncnc(N)c12 (stereo not given)
inactive: NCI-H226 lung 26.4% | NCI-H322M lung 11% | 786-0 renal 20.9%
active: NCI-H23 lung -1.68% | HOP-62 NSCLC -18.8% | NCI-H460 lung -44.1% | HOP-92 NSCLC -6.61% | NCI-H522 lung -42.9% | A549/ATCC NSCLC 4.88% | COLO 205 colon -92.4%

O=C(O)CCCN1C(=O)NC2(C1=O)c1ccccc1-c1ccccc12
inactive: NCI-H23 lung 93.2% | NCI-H226 lung 91.1% | NCI-H322M lung 101% | HOP-62 NSCLC 102% | NCI-H460 lung 105% | HOP-92 NSCLC 88.5% | NCI-H522 lung 80.4% | A549/ATCC NSCLC 90.2% | 786-0 renal 95.2% | COLO 205 colon 108%

C[C@@H]1N=C(c2ccc(Br)cc2)Nc2nc3ccccn3c2C1=O
inactive: NCI-H23 lung 53.7% | NCI-H226 lung 68.3% | NCI-H322M lung 74% | HOP-62 NSCLC 55.8% | NCI-H460 lung 32.5% | HOP-92 NSCLC 59.5% | NCI-H522 lung 34.8% | A549/ATCC NSCLC 54.7% | 786-0 renal 83.1% | COLO 205 colon 26.3%
